About 2,000 (36%) of roughly 5,500 compounds were called active. Roughly 18% stayed inconclusive and do not appear here. Cut-off read from the data, not from the text of the source: active = normalized growth mostly below about 0.91 (no sharp cut-off); inconclusive = no clear call, values can overlap the other calls; inactive = mostly above about 0.92. The list shows a part of the results.
Experiment: chemical genetic growth profiling, strain panel (AID 1159580);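 note: tested at 20 µM; growth read once vehicle control cultures reached saturation at 30 °C; 1 = growth at the plate median or of vehicle wells; lower values mean less growth of the strain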
Conditions: growth OD

Measured: normalized growth

O=C(O)c1cc2cc(Cl)ccc2[nH]1
inactive: S. cerevisiae deletion strains, locus YJR075W, strain HOC1, stronger effect = lower value 1.05 | S. cerevisiae deletion strains, locus YKL009W, strain mrt4, stronger effect = lower value 1.01 | S. cerevisiae deletion strains, locus YKL068W, stronger effect = lower value 0.98 | S. cerevisiae deletion strains, locus YKL085W, strain MDH1 (second series), stronger effect = lower value 1.02 | S. cerevisiae deletion strains, locus YKL085W, strain MDH1, stronger effect = lower value 1.02 | S. cerevisiae deletion strains, locus YKL160W, strain elf1, stronger effect = lower value 1 | S. cerevisiae deletion strains, locus YKL190W, strain CNB1, stronger effect = lower value 1.01 | S. cerevisiae deletion strains, locus YKR001C, strain vps1, stronger effect = lower value 0.984 | S. cerevisiae deletion strains, locus YKR026C, strain gcn3, stronger effect = lower value 0.963 | S. cerevisiae deletion strains, locus YKR091W, strain srl3, stronger effect = lower value 0.994 | S. cerevisiae deletion strains, locus YLL001W, strain dnm1, stronger effect = lower value 0.966 | S. cerevisiae deletion strains, locus YLL026W, stronger effect = lower value 0.98 | S. cerevisiae deletion strains, locus YLL041C, strain sdh2, stronger effect = lower value 0.988 | S. cerevisiae deletion strains, locus YLR027C, strain aat2, stronger effect = lower value 0.992 | S. cerevisiae deletion strains, locus YLR039C, strain RIC1, stronger effect = lower value 1.04 | S. cerevisiae deletion strains, locus YLR058C, strain SHM2, stronger effect = lower value 1.01 | S. cerevisiae deletion strains, locus YLR102C, strain apc9, stronger effect = lower value 0.98 | S. cerevisiae deletion strains, locus YLR113W, strain HOG1, stronger effect = lower value 0.944 | S. cerevisiae deletion strains, locus YLR221C, strain rsa3, stronger effect = lower value 0.991 | S. cerevisiae deletion strains, locus YLR258W, strain gsy2, stronger effect = lower value 0.989 | S. cerevisiae deletion strains, locus YLR262C, strain YPT6 (second series), stronger effect = lower value 0.994 | S. cerevisiae deletion strains, locus YLR262C, strain YPT6, stronger effect = lower value 1.06 | S. cerevisiae deletion strains, locus YLR268W, strain sec22, stronger effect = lower value 1 | S. cerevisiae deletion strains, locus YLR320W, strain mms22, stronger effect = lower value 0.987 | S. cerevisiae deletion strains, locus YLR330W, strain CHS5, stronger effect = lower value 1 | S. cerevisiae deletion strains, locus YLR342W, strain FKS1 (second series), stronger effect = lower value 1.01 | S. cerevisiae deletion strains, locus YLR342W, strain FKS1, stronger effect = lower value 0.991 | S. cerevisiae deletion strains, locus YLR357W, strain rsc2, stronger effect = lower value 0.953 | S. cerevisiae deletion strains, locus YLR370C, strain arc18, stronger effect = lower value 0.981 | S. cerevisiae deletion strains, locus YLR371W, strain rom2, stronger effect = lower value 0.98 | S. cerevisiae deletion strains, locus YLR384C, strain iki3, stronger effect = lower value 0.986 | S. cerevisiae deletion strains, locus YLR418C, strain cdc73, stronger effect = lower value 0.991 | S. cerevisiae deletion strains, locus YML016C, strain PPZ1, stronger effect = lower value 1 | S. cerevisiae deletion strains, locus YML032C, strain rad52, stronger effect = lower value 0.977 | S. cerevisiae deletion strains, locus YML120C, strain ndi1, stronger effect = lower value 0.984 | S. cerevisiae deletion strains, locus YML124C, strain tub3, stronger effect = lower value 0.987 | S. cerevisiae deletion strains, locus YMR058W, strain fet3, stronger effect = lower value 0.985 | S. cerevisiae deletion strains, locus YMR078C, strain ctf18, stronger effect = lower value 0.977 | S. cerevisiae deletion strains, locus YMR125W, strain sto1, stronger effect = lower value 0.959 | S. cerevisiae deletion strains, locus YMR129W, stronger effect = lower value 0.993 | S. cerevisiae deletion strains, locus YMR205C, strain PFK2, stronger effect = lower value 0.956 | S. cerevisiae deletion strains, locus YMR223W, strain ubp8, stronger effect = lower value 0.983 | S. cerevisiae deletion strains, locus YMR231W, strain pep5, stronger effect = lower value 0.989 | S. cerevisiae deletion strains, locus YMR263W, strain SAP30, stronger effect = lower value 1.02 | S. cerevisiae deletion strains, locus YMR307W, strain GAS1, stronger effect = lower value 1.02 | S. cerevisiae deletion strains, locus YNL067W, strain RPL9B, stronger effect = lower value 1.03 | S. cerevisiae deletion strains, locus YNL071W, strain lat1, stronger effect = lower value 0.994 | S. cerevisiae deletion strains, locus YNL128W, strain TEP1, stronger effect = lower value 1.03 | S. cerevisiae deletion strains, locus YNL153C, strain GIM3, stronger effect = lower value 1.03 | S. cerevisiae deletion strains, locus YNL183C, strain NPR1, stronger effect = lower value 0.866 | S. cerevisiae deletion strains, locus YNL209W, strain ssb2, stronger effect = lower value 0.991 | S. cerevisiae deletion strains, locus YNL233W, strain BNI4, stronger effect = lower value 1.01 | S. cerevisiae deletion strains, locus YNL248C, strain rpa49, stronger effect = lower value 0.991 | S. cerevisiae deletion strains, locus YNL250W, strain rad50, stronger effect = lower value 0.971 | S. cerevisiae deletion strains, locus YNL271C, strain bni1, stronger effect = lower value 0.969 | S. cerevisiae deletion strains, locus YNL298W, strain CLA4, stronger effect = lower value 0.978 | S. cerevisiae deletion strains, locus YNL307C, strain MCK1, stronger effect = lower value 0.979 | S. cerevisiae deletion strains, locus YNL322C, strain KRE1 (second series), stronger effect = lower value 0.984 | S. cerevisiae deletion strains, locus YNL322C, strain KRE1, stronger effect = lower value 1.01 | S. cerevisiae deletion strains, locus YNR049C, strain mso1, stronger effect = lower value 0.983 | S. cerevisiae deletion strains, locus YNR052C, strain pop2, stronger effect = lower value 0.989 | S. cerevisiae deletion strains, locus YOL006C, strain TOP1, stronger effect = lower value 1.05 | S. cerevisiae deletion strains, locus YOL012C, strain htz1 0.817 | S. cerevisiae deletion strains, locus YOL147C, strain pex11, stronger effect = lower value 0.981 | S. cerevisiae deletion strains, locus YOR001W, strain rrp6, stronger effect = lower value 1.01 | S. cerevisiae deletion strains, locus YOR061W, strain CKA2, stronger effect = lower value 1.01 | S. cerevisiae deletion strains, locus YOR069W, strain VPS5, stronger effect = lower value 0.996 | S. cerevisiae deletion strains, locus YOR070C, strain gyp1, stronger effect = lower value 0.986 | S. cerevisiae deletion strains, locus YOR080W, strain dia2, stronger effect = lower value 0.981 | S. cerevisiae deletion strains, locus YOR083W, strain WHI5, stronger effect = lower value 1 | S. cerevisiae deletion strains, locus YOR106W, strain vam3, stronger effect = lower value 0.999 | S. cerevisiae deletion strains, locus YOR136W, strain idh2, stronger effect = lower value 0.992 | S. cerevisiae deletion strains, locus YOR144C, strain elg1, stronger effect = lower value 0.989 | S. cerevisiae deletion strains, locus YOR184W, strain ser1, stronger effect = lower value 0.967 | S. cerevisiae deletion strains, locus YOR231W, strain MKK1, stronger effect = lower value 0.926 | S. cerevisiae deletion strains, locus YOR265W, strain rbl2, stronger effect = lower value 0.99 | S. cerevisiae deletion strains, locus YOR270C, strain vph1, stronger effect = lower value 0.984 | S. cerevisiae deletion strains, locus YOR290C, strain snf2, stronger effect = lower value 0.992 | S. cerevisiae deletion strains, locus YOR316C, strain cot1, stronger effect = lower value 0.983 | S. cerevisiae deletion strains, locus YPL051W, strain arl3, stronger effect = lower value 0.991 | S. cerevisiae deletion strains, locus YPL055C, strain LGE1, stronger effect = lower value 1.06 | S. cerevisiae deletion strains, locus YPL078C, strain atp4, stronger effect = lower value 0.997 | S. cerevisiae deletion strains, locus YPL106C, strain sse1, stronger effect = lower value 0.966 | S. cerevisiae deletion strains, locus YPL240C, strain hsp82, stronger effect = lower value 0.998 | S. cerevisiae deletion strains, locus YPL241C, strain CIN2, stronger effect = lower value 1.01 | S. cerevisiae deletion strains, locus YPL256C, strain CLN2, stronger effect = lower value 0.935 | S. cerevisiae deletion strains, locus YPR119W, strain clb2, stronger effect = lower value 0.983 | S. cerevisiae deletion strains, locus YPR141C, strain kar3, stronger effect = lower value 0.976 | S. cerevisiae deletion strains, locus YPR163C, strain tif3, stronger effect = lower value 0.991 | S. cerevisiae deletion strains, locus YPR167C, strain met16, stronger effect = lower value 0.986 | S. cerevisiae deletion strains, strain wtn01, stronger effect = lower value 0.992 | S. cerevisiae strains, strain wild type, stronger effect = lower value 1.01

— PubChem BioAssay AID1159580 (chemical genetic matrix, 2015)
